# Source: PubChem BioAssay (EPA / NIEHS)
# Activity calls are given as the source filed them. How the source made its calls: active means hit-call score of the fitted dose curve at least 0.9, where 1 is the maximum; inactive means score below 0.9.
# Experiments:
# [1] = ATG_CRE_CIS: Attagene CIS-FACTORIAL HepG2 Assay for human cAMP Responsive Element (CRE) binding protein 3 (AID 2282926); details: HepG2 CRE cis-reporter, Attagene multiplexed mRNA; actives raise or lower the signal
# Method in brief: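 We dosed HepG2 cells bearing multiple cis-promoter reporter units for 24 h and measured reporter mRNA by RT-PCR with capillary electrophoresis detection. Bidirectional concentration-response fitting used DMSO as negative control.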
# [2] = molecular target: CCAAT/enhancer-binding protein beta (Homo sapiens) (UniProt P17676); assay: ATG_C_EBP_CIS: Attagene CIS-FACTORIAL HepG2 Assay for human CCAAT/Enhancer Binding Protein (C/EBP) beta (AID 2282927); details: HepG2 Attagene cis-factorial transcription factor reporter; actives raise or lower the signal
# Sequence of CCAAT/enhancer-binding protein beta (Homo sapiens) (P17676 whole entry, looked up): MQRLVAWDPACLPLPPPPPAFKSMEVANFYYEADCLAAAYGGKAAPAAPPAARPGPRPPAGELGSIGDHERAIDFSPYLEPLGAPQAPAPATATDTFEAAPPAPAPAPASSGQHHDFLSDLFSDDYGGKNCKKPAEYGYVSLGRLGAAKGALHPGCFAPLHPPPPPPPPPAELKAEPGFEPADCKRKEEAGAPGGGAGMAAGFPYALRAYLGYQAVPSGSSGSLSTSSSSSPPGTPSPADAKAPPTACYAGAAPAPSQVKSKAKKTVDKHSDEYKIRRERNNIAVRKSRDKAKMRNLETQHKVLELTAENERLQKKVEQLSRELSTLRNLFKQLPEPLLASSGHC
# Method in brief: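 HepG2, transient MRTU transfection, 24 h treatment. RT-PCR plus CE fluorescence; DMSO negative control, bidirectional fit.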
# [3] = ATG_CMV_CIS: Attagene CIS-FACTORIAL HepG2 Assay for human CMV (Internal Marker) (AID 2282928); details: HepG2 CMV promoter reporter, transcription factor profiling; actives raise or lower the signal;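 further: endpoint acts as a background internal control marker rather than a target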
# Method in brief: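 After transient transfection of HepG2 with reporter transcription units driven by cis-regulatory promoters, cells receive test chemical for 24 h. Labeled reporter amplicons, digested with HpaI, are sized and quantified by capillary electrophoresis against DMSO.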
# [4] = ATG_DR4_LXR_CIS: Attagene CIS-FACTORIAL HepG2 Assay for human Liver X Receptor (LXR), DR4 submotif (AID 2282929); details: HepG2 Attagene DR4 cis-reporter, mRNA transcription; actives raise or lower the signal
# Method in brief: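 HepG2 cells were transiently transfected with multiple cis-regulated reporter units and dosed for 24 hours. The DR4 reporter mRNA was quantified by RT-PCR, 6-FAM labelling and capillary electrophoresis. Bidirectional fits used DMSO as baseline.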
# [5] = molecular target: Aryl hydrocarbon receptor (Homo sapiens) (UniProt P35869); assay: ATG_Ahr_CIS: Attagene CIS-FACTORIAL HepG2 Assay for human Aryl Hydrocarbon Receptor (Ahr) (AID 2282930); details: HepG2 AhR cis-factorial reporter transcription; actives raise or lower the signal
# Sequence of Aryl hydrocarbon receptor (Homo sapiens) (P35869 whole entry, looked up): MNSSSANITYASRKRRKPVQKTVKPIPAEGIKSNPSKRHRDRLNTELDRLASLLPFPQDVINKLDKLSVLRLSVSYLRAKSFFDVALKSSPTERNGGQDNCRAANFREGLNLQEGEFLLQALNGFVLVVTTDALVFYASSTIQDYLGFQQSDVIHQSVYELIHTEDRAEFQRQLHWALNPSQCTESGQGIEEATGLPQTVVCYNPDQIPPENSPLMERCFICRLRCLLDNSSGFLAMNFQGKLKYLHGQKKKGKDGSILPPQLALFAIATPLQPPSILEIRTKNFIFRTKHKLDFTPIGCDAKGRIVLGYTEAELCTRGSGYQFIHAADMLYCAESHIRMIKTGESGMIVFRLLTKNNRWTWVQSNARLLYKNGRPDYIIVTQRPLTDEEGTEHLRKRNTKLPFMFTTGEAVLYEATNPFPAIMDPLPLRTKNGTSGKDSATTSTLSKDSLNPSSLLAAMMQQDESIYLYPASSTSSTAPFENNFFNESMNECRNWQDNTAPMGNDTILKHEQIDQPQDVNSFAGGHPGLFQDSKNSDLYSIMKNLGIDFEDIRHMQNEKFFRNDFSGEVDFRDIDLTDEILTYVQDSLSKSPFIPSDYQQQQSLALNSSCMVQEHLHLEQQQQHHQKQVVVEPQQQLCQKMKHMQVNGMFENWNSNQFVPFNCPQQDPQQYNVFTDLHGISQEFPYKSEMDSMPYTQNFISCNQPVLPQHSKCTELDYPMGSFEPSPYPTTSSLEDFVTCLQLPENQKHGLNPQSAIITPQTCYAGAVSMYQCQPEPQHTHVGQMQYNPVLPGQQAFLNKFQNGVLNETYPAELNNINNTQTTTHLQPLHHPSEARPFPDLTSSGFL
# Method in brief: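 Endogenous factor activity is tracked through cis-promoter reporter units transfected into HepG2 cells. Transcript levels at 24 h are read by fluorescent RT-PCR and capillary electrophoresis, with activity in either direction scored relative to DMSO.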
# [6] = ATG_AP_1_CIS: Attagene CIS-FACTORIAL HepG2 Assay for human Activator Protein 1 (AP-1) (AID 2282931); details: HepG2 Attagene cis-factorial AP-1 reporter mRNA; actives raise or lower the signal
# Method in brief: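 HepG2 cells transiently transfected with cis-element-driven reporter transcription units, dosed for 24 hours. Reporter mRNA measured by RT-PCR, 6-FAM labelling, HpaI digestion and capillary electrophoresis. Bidirectional fitting against DMSO baseline.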
# [7] = ATG_AP_2_CIS: Attagene CIS-FACTORIAL HepG2 Assay for human Activator Protein 2 (AP-2) (AID 2282932); details: HepG2 AP-2 cis-reporter, Attagene transcription factor profiling; actives raise or lower the signal
# Method in brief: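 HepG2 cells transiently transfected with cis-element reporter units and exposed for 24 h. Reporter mRNA measured by RT-PCR, FAM labelling, HpaI digestion and capillary electrophoresis. Changes in either direction fitted relative to DMSO.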
# [8] = ATG_BRE_CIS: Attagene CIS-FACTORIAL HepG2 Assay for human Bone Morphogenetic Protein (BMP) Response Element (BRE) (AID 2282933); details: HepG2 BMP response element reporter, Attagene transcription factor profiling; actives raise or lower the signal
# Method in brief: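 Read-out: reporter mRNA induction quantified by RT-PCR and capillary electrophoresis after 24 h chemical exposure of transfected HepG2 cells. Endogenous factor activity on the BMP response element; gain or loss fitted against DMSO baseline.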
# [9] = molecular target: Retinoic acid receptor alpha (Homo sapiens) (UniProt P10276); assay: ATG_DR5_RAR_CIS: Attagene CIS-FACTORIAL HepG2 Assay for human Retinoic Acid Receptor Alpha (RARE), DR5 submotif (AID 2282934); details: HepG2 Attagene cis-factorial RARE DR5 reporter, mRNA; actives raise or lower the signal;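 on AC50: reporter responds to endogenous RAR alpha beta and gamma in HepG2 not RARA alone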
# Sequence of Retinoic acid receptor alpha (Homo sapiens) (P10276 whole entry, looked up): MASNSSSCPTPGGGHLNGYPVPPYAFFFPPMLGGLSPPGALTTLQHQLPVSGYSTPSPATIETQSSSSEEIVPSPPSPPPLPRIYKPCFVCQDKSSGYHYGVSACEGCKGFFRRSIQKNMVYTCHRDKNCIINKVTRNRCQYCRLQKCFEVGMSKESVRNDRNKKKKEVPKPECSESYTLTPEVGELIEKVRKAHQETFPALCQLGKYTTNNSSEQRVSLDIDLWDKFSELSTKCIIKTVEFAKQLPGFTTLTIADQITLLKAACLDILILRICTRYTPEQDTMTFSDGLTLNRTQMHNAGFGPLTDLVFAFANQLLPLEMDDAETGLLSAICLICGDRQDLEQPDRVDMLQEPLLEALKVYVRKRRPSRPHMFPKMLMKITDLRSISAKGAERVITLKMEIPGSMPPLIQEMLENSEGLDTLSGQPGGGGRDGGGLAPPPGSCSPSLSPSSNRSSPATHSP
# Method in brief: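 After 24 h of chemical exposure, transiently transfected HepG2 cells were lysed for total RNA; the DR5-regulated reporter transcript was quantified via RT-PCR and capillary electrophoresis, with activity fitted bidirectionally against DMSO.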
# [10] = molecular target: Transcription factor E2F1 (Homo sapiens) (UniProt Q01094); assay: ATG_E2F_CIS: Attagene CIS-FACTORIAL HepG2 Assay for human E2F Transcription Factor 1 (AID 2282935); details: HepG2 Attagene cis-reporter, E2F reporter RNA transcripts; actives raise or lower the signal
# Sequence of Transcription factor E2F1 (Homo sapiens) (Q01094 whole entry, looked up): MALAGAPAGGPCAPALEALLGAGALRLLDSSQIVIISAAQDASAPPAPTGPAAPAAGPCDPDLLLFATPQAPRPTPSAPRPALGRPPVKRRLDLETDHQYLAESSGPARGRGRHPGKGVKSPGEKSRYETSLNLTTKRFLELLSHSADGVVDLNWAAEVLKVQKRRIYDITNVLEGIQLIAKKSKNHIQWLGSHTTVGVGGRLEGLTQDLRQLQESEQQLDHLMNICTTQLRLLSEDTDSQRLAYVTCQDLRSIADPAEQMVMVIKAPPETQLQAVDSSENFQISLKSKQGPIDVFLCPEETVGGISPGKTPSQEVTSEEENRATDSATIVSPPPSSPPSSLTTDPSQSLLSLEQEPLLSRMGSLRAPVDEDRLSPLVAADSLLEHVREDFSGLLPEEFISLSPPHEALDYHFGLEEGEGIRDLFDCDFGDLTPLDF
# Method in brief: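 Endogenous E2F1 activity read through cis-promoter reporter units transfected into HepG2. After 24 h compound treatment, reporter mRNA measured by RT-PCR, HpaI digestion and capillary electrophoresis. Bidirectional fit versus DMSO.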
# [11] = ATG_E_Box_CIS: Attagene CIS-FACTORIAL HepG2 Assay for human Enhancer Box (E-box) (AID 2282936); details: HepG2 E-box cis-reporter transcription, actives raise or lower the signal
# Method in brief: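 HepG2 cells transiently transfected with multiplexed cis-element reporter units, dosed 24 h; reporter mRNA quantified by RT-PCR, 6-FAM labelling, HpaI digestion and capillary electrophoresis. E-box (USF1) signal fitted bidirectionally vs DMSO.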
# [12] = ATG_EGR_CIS: Attagene CIS-FACTORIAL HepG2 Assay for human Early Growth Response 1 (EGR1) (AID 2282938); details: HepG2 Attagene CIS-FACTORIAL EGR reporter mRNA; actives raise or lower the signal
# Method in brief: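 HepG2 cells transiently transfected with cis-element-driven multiplexed reporter units, dosed for 24 h. EGR1-element reporter mRNA quantified by RT-PCR, 6-FAM labelling, HpaI digestion and capillary electrophoresis; bidirectional fit versus DMSO.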
# [13] = ATG_M_19_CIS: Attagene CIS-FACTORIAL HepG2 Assay for M19 Transcription Factor (Internal Marker) (AID 2282939); details: HepG2 Attagene CIS-FACTORIAL M19 internal marker reporter; actives raise or lower the signal
# Method in brief: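 Readout: fluorescent reporter-transcript fragments by capillary electrophoresis after RT-PCR. Human HepG2 liver cells carried transfected MRTU constructs reporting endogenous transcription-factor activity; exposure 24 h. Gain or loss of signal fitted relative to DMSO.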
# [14] = ATG_ERE_CIS: Attagene CIS-FACTORIAL HepG2 Assay for Estrogen Response Element (ERE) (AID 2282940); details: HepG2 ERE cis-reporter, Attagene RNA transcript; actives raise or lower the signal
# Method in brief: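 Readout: reporter mRNA induction by RT-PCR, FAM-labelled primer extension, HpaI digestion and capillary electrophoresis, 24 h after dosing transfected HepG2 cells. Endogenous transcription factors act on cis-element-regulated reporters. Gain or loss fitted against DMSO.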
# [15] = ATG_Ets_CIS: Attagene CIS-FACTORIAL HepG2 Assay for human Erythroblast Transformation Specific (ETS) (AID 2282941); details: HepG2 ETS cis-reporter transcription, actives raise or lower the signal
# Method in brief: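 Human HepG2 hepatoma cells were transiently transfected with promoter-driven reporter constructs and treated for 24 hours. Reporter transcripts were quantified by RT-PCR with fluorescent primer extension; bidirectional curve fitting used DMSO as reference.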
# [16] = molecular target: Hepatocyte nuclear factor 3-beta (Homo sapiens) (UniProt Q9Y261); assay: ATG_FoxA2_CIS: Attagene CIS-FACTORIAL HepG2 Assay for human Forkhead box A2 (FOXA2) (AID 2282942); details: HepG2 cis-reporter transcription factor activity, 24 h; actives raise or lower the signal
# Sequence of Hepatocyte nuclear factor 3-beta (Homo sapiens) (Q9Y261 whole entry, looked up): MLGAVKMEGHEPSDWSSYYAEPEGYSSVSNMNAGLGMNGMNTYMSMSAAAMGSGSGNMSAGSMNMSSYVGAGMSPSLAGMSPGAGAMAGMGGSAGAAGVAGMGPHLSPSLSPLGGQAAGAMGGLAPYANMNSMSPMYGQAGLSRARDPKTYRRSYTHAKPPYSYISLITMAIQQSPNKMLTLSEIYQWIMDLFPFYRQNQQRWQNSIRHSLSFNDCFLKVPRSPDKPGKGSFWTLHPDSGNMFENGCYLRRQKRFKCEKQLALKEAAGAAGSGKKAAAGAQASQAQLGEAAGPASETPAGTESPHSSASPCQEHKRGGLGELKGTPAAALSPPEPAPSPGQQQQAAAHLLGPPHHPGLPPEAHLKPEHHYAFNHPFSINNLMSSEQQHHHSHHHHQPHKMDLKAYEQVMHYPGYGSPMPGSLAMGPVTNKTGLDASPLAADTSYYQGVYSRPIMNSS
# Method in brief: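 HepG2 transiently transfected with a multiplexed cis-promoter reporter library read endogenous FOXA2 activity. After 24 h compound exposure, reporter mRNA was quantified by RT-PCR, HpaI digestion and capillary electrophoresis. Bidirectional fit against DMSO.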
# [17] = ATG_FoxO_CIS: Attagene CIS-FACTORIAL HepG2 Assay for human Forkhead box O (FoxO) (AID 2282943); details: HepG2 Attagene cis-reporter, FoxO element, mRNA; actives raise or lower the signal
# Method in brief: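 Transfected HepG2 reporter cells exposed to test chemical for 24 h; reporter RNA measured by reverse transcription, PCR and fluorescent capillary electrophoresis; curves fitted for increases and decreases against DMSO.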
# [18] = ATG_GATA_CIS: Attagene CIS-FACTORIAL HepG2 Assay for human GATA Binding Protein (AID 2282944); details: HepG2 GATA cis-element reporter, Attagene multiplex mRNA; actives raise or lower the signal
# Method in brief: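 Read-out: fluorescent reporter mRNA fragments resolved by capillary electrophoresis after RT-PCR. Human liver HepG2 cells carried transiently transfected cis-regulated reporter constructs; chemicals incubated 24 h; gain or loss of signal fitted relative to DMSO.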
# [19] = ATG_GLI_CIS: Attagene CIS-FACTORIAL HepG2 Assay for human Zinc Finger Protein GLI1 (AID 2282945); details: HepG2, Attagene cis-factorial reporter mRNA, GLI element; actives raise or lower the signal
# Method in brief: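 Transiently transfected HepG2 cells report endogenous transcription factor activity via cis-element-driven reporter units. After 24 h compound exposure, reporter mRNA was measured by RT-PCR with capillary electrophoresis; bidirectional fitting against DMSO baseline.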
# [20] = ATG_M_61_CIS: Attagene CIS-FACTORIAL HepG2 Assay for M61 Transcription Factor (Internal Marker) (AID 2282937); details: HepG2 Attagene CIS-FACTORIAL M61 internal marker reporter; actives raise or lower the signal
# Method in brief: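 HepG2 cells transiently transfected with multiplexed cis-promoter reporter units reporting endogenous transcription factor activity, measured 24 h after dosing. Reporter mRNA quantified by RT-PCR and capillary electrophoresis; bidirectional fit against DMSO baseline.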
smiles,measurement,setting,value
CCCCCCCCCCOC(C)=O,outcome,[1],inactive
same,outcome,[2],inactive
same,outcome,[3],inactive
same,outcome,[4],inactive
same,outcome,[5],inactive
same,outcome,[6],inactive
same,outcome,[7],inactive
same,outcome,[8],inactive
same,outcome,[9],inactive
same,outcome,[10],inactive
same,outcome,[11],inactive
same,outcome,[12],inactive
same,outcome,[13],inactive
same,AC50,[14],8.88 µM (active)
same,outcome,[15],inactive
same,outcome,[16],inactive
same,outcome,[17],inactive
same,outcome,[18],inactive
same,outcome,[19],inactive
O=C(O)c1cc2ccccc2nc1C(=O)O,outcome,[1],inactive
same,outcome,[2],inactive
same,outcome,[3],inactive
same,outcome,[4],inactive
same,AC50,[5],41.1 µM (active)
same,outcome,[6],inactive
same,outcome,[7],inactive
same,outcome,[8],inactive
same,outcome,[9],inactive
same,outcome,[11],inactive
same,outcome,[20],inactive
same,outcome,[12],inactive
same,outcome,[13],inactive
same,outcome,[14],inactive
same,outcome,[15],inactive
same,outcome,[16],inactive
same,outcome,[17],inactive
same,outcome,[18],inactive
same,outcome,[19],inactive
SCCc1cnccn1,outcome,[1],inactive
same,outcome,[2],inactive
same,AC50,[3],53.9 µM (active)
same,outcome,[4],inactive
same,outcome,[5],inactive
same,AC50,[6],27.8 µM (active)
same,outcome,[7],inactive
same,AC50,[8],23.1 µM (active)
same,AC50,[9],27.6 µM (active)
same,outcome,[10],inactive
same,outcome,[11],inactive
same,outcome,[12],inactive
same,outcome,[13],inactive
same,outcome,[14],inactive
same,outcome,[15],inactive
same,outcome,[16],inactive
same,outcome,[17],inactive
same,outcome,[18],inactive
same,outcome,[19],inactive
CCC(=O)Oc1ccc(/C(CC)=C(\CC)c2ccc(OC(=O)CC)cc2)cc1,AC50,[1],25.9 µM (active)
same,outcome,[2],inactive
same,outcome,[3],inactive
same,AC50,[4],6.03 µM (active)
same,outcome,[5],inactive
same,AC50,[6],11.6 µM (active)
same,outcome,[7],inactive
same,outcome,[8],inactive
same,outcome,[9],inactive
same,outcome,[10],inactive
same,AC50,[11],20.4 µM (active)
same,AC50,[12],45.1 µM (active)
same,outcome,[13],inactive
same,AC50,[14],0.0825 µM (active)
same,outcome,[15],inactive
same,outcome,[16],inactive
same,outcome,[17],inactive
same,AC50,[19],51.5 µM (active)
C[Si](C)(C)O[Si](O)(O)O,outcome,[1],inactive
same,outcome,[2],inactive
same,outcome,[3],inactive
same,outcome,[4],inactive
same,outcome,[5],inactive
same,outcome,[6],inactive
same,outcome,[7],inactive
same,outcome,[8],inactive
same,outcome,[9],inactive
same,outcome,[10],inactive
same,outcome,[11],inactive
same,outcome,[12],inactive
same,outcome,[13],inactive
same,outcome,[14],inactive
same,outcome,[15],inactive
same,outcome,[16],inactive
same,outcome,[17],inactive
same,outcome,[18],inactive
same,outcome,[19],inactive
CC(C)c1ccc2c(C(C)C)cc(C(C)C)c(S(=O)(=O)O)c2c1,outcome,[1],inactive
same,outcome,[2],inactive
same,outcome,[3],inactive
same,outcome,[4],inactive
same,outcome,[5],inactive
same,outcome,[6],inactive
same,outcome,[7],inactive
same,outcome,[8],inactive
same,outcome,[9],inactive
same,outcome,[10],inactive
same,outcome,[11],inactive
same,outcome,[12],inactive
same,outcome,[13],inactive
same,AC50,[14],49.7 µM (active)
same,outcome,[15],inactive
same,outcome,[16],inactive
same,outcome,[17],inactive
same,outcome,[18],inactive
same,outcome,[19],inactive
OCCNCc1ccccc1,outcome,[1],inactive
same,outcome,[2],inactive
same,outcome,[3],inactive
same,outcome,[4],inactive
same,outcome,[5],inactive
same,outcome,[6],inactive
same,outcome,[7],inactive
same,outcome,[8],inactive
same,outcome,[9],inactive
same,outcome,[11],inactive
same,outcome,[20],inactive
same,outcome,[12],inactive
same,outcome,[13],inactive
same,outcome,[14],inactive
same,outcome,[15],inactive
same,outcome,[16],inactive
same,outcome,[17],inactive
same,outcome,[19],inactive
